10 molecules from PubChem BioAssay AID1212 (NMMLSC, 2008) can be followed below.

Unmarked numbers belong to inactive results. Active and inactive are the calls of the source.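 The calls were made as follows: active = blocks over 60% of fluorescent estradiol binding at 10 µM; inactive = the rest.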

In the assay the target is G-protein coupled estrogen receptor 1 (Homo sapiens) (UniProt Q99527). Put plainly: GPR30 competitive binders vs fluorescent estrogen, primary screen, cell-based, Cos7 GPR30-GFP, flow cytometry, 10 µM (AID 1212). As to conditions: fluorescent estrogen competition, at 10 µM; stronger effect = higher value.
For the molecule `C=C1c2ccc(OC)cc2NC(=O)N1c1ccccc1`, the call was inactive.

One may read the inhibition as the percentage by which the read-out fell short of the control. Take `COc1ccc2[nH]c3c(c2c1)CCNC3=O`: the inhibition was 15%.

Regarding `CC1CCCC(C)N1Cc1c(O)ccc2c3c(c(=O)oc12)CCC3` (stereo not given), the inhibition is 23%.

With `COc1cc(C2CC(=O)Nc3c2ccc2ccccc32)cc(Cl)c1O` (stereo not given), the inhibition was 3%.

As for `CC(=O)c1ccc(N2Cc3ccccc3C2)cc1`, the result was inactive.

Regarding `CCC(Oc1ccc2c3c(c(=O)oc2c1C)CCC3)C(=O)OC` (stereo not given), the outcome was inactive.

For the molecule `CC1(C)CC(=O)C=C(NC2CC(C)(C)NC(C)(C)C2)C1`, the molecule was called inactive.

`N#Cc1c2c(c(=O)n3c1[nH]c1ccccc13)CCCC2`: the inhibition is 15%.

With `CCCCCCc1cc2c3c(c(=O)oc2cc1OCC(=O)O)CCCC3`, the molecule was classed as inactive.

As to `COC(=O)c1ccc2c(c1)C1C=CCC1C(c1cccc([N+](=O)[O-])c1)N2` (stereo not given), the inhibition was 16%.
